# Measured values from PubChem BioAssay (NCATS).
# “And” between values parts separate entries of the source, which are not always exact repeats. Identical values can stand only once. Results filed as inconclusive are left out. Some structures have more than one record in an assay (separate samples or runs), and their calls can disagree. The source made the active and inactive calls. Calls follow the shape of the dose curve; as a rule, active = well fitted inhibition curve with a large enough effect; inconclusive = small, poorly fitted or top-dose-only effect; inactive = no such curve, though single readings can be large or run the other way.
# Assay: Primary qHTS for inhibitors of nuclear receptor binding SET domain protein 2 (NSD2) in an RCH-ACV wild type WT cells (2C) (AID 1645877); also: nearly all actives have a fitted effect of over 70% in size
# Details: RCH-ACV (leukaemia line) NSD2 WT (2C) viability, CellTiter-Glo, 72 h; series mostly up to 44.9 µM; activity change, negative = cell killing: at the top concentration
# % is scaled to controls: 0 for no effect and ±100 for the full control effect; potency is read from the fitted curve at half-maximal effect.
Compound,"activity change, negative = cell killing",Potency,outcome
C[C@]12CC[C@H]3[C@@H](CCC4=CC(=O)CC[C@@]43C)[C@H]1CC[C@H]2OC(=O)CCC1CCCC1,-11.3% (inactive),,
CN[C@@H]1Cc2cccc3[nH]c(=O)n(c23)C1,7.38% (inactive),,
O=C1C=CC[C@@H]2[C@H]3CCCN4CCC[C@@H](CN12)[C@@H]34,0.956% (inactive),,
CN(C)NC(=O)CCC(=O)O,-14.1% (inactive),,
C[C@]12CC[C@@H]3[C@@H](CCC4=CC(=O)CC[C@@H]43)[C@@H]1CC[C@@H]2OC(=O)CCc1ccccc1,2.51% (inactive),,
CCNC(=O)CC1N=C(c2ccc(Cl)cc2)c2cc(OC)ccc2-n2c(C)nnc21 (centres undefined),,5.9 µM (active) and inactive and 409 nM (active),
O=S(=O)(c1ccc(Cl)cc1)c1ccc(Cl)cc1,-23.1% [at 91.9 µM] (inactive),,
CCCN1CCO[C@@H]2c3cc(O)ccc3OC[C@H]21,6.45% (inactive),,
O=C(Oc1ccc([N+](=O)[O-])cc1)N1CCC(C(O)(c2ccc3c(c2)OCO3)c2ccc3c(c2)OCO3)CC1,,inactive,
CCNC(=O)C[C@@H]1N=C(c2ccc(Cl)cc2)c2cc(OC)ccc2-n2c(C)nnc21,,459 nM (active) and 833 nM (active),
O=c1cccc2n1CC1CNC[C@H]2C1,-13.6% (inactive),,
CC(C)[C@]12O[C@H]1[C@@H]1O[C@]13[C@]1(O[C@H]1C[C@H]1C4=C(CC[C@@]13C)C(=O)OC4)[C@@H]2O,,12.9 nM (active) and 18.6 nM (active),
CC[C@@]1(O)C(=O)OCc2c1cc1n(c2=O)Cc2cc3ccccc3nc2-1,,13.2 nM (active),
CCOP(=O)(OCC)C(C)NC(=O)N(CCCl)N=O (centres undefined),,,inactive
